Compound activity deposited in PubChem by SRMLSC.
DPM-DC inhibit: blocks S. pneumoniae diphosphomevalonate decarboxylase; purified DPM-DC, PK/LDH coupled NADH fluorescence; calls only at 10 µM; hit rate 0.49% among 65,000; AID 556;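 active = the 320 compounds with the highest percent inhibition in the single-dose primary screen, excluding strongly autofluorescent ones, cut at about 32% in these data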;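 also: kinetic rate of NADH fluorescence loss reporting ADP formed by the decarboxylase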
Autofluor 339: intrinsic fluorescence of library compounds, ex339/em460 – biochemical, MLSMR library, data from DPM-DC assay, artefact control, profiling panel | compound autofluorescence, ex339/em460 nm, NADH buffer; active compounds read high; 1 = no-compound wells, NADH background | fluorescence fold increase at 10 µM | hit rate 5.5% among 65,000 | AID 709;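 active = at 10 µM, mean starting fluorescence two-fold or more over control wells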;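 also: signal is the first read of a kinetic run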
A340 absorber: compound absorbs light at 340 nm; compound absorbance at 340 nm, fold over control; fold change at 10 µM; 65,000 tested, under 10 active; AID 708;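 active = at 10 µM dose, initial 340 nm absorbance at least 2 fold that of control wells; inactive = change under 2 fold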;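 also: initial absorbance extrapolated from kinetic A340 decline of NADH oxidation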
Spn MK inh: blocks S. pneumoniae mevalonate kinase | inhibition, % at 10 µM | purified MK, PK/LDH-coupled NADH absorbance 340 nm | hit rate 0.48% among 65,000 | AID 555;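 active = ranked among the strongest by inhibition in the single 10 µM screen, a fixed top-ranked set picked for dose follow-up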
NADH coupling: blocks coupling enzymes of NAD/NADH assays. coupled PK/LDH NADH assays, four targets. IC50, µM (doses to about 10 µM), without a hit: at the highest dose inhibition. hit rate 0.02% among 65,000. AID 774;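 active = single-dose screening hits from any of four coupled enzyme assays that gave an IC50 when retested across doses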;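 also: the DPM-DC format reads NADH fluorescence rather than 340 nm absorbance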
Spn PMK inh: blocks S. pneumoniae phosphomevalonate kinase | hit rate 0.49% among 65,000 | AID 539 | purified PMK, PK/LDH-coupled NADH absorbance 340 nm | inhibition, % at 10 µM;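 active = top-ranked compounds by inhibition in the single 10 µM screen, taking a fixed number of the strongest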;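 also: 0% = full reaction with DMSO carrier and 100% = background rate without enzyme reaction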
* hit, by the source's call; i = inactive; x = no result given; + = active, no number; [ ] = dose if it differs, or a comment. In the library only some 6.8% were active in any assay of this set; here they are far more common.

SMILES	DPM-DC inhibit	Autofluor 339	A340 absorber	Spn MK inh	NADH coupling	Spn PMK inh
O=c1nc2n(c3sc4c(c13)CCC4)Cc1ccccc1-2	x	2.2*	1.1	7	9%	11
Cc1cccc(C)c1NC(=O)Cn1c(=O)n(CCC(=O)NCc2ccco2)c(=O)c2sccc21	i	1.1	0.99	6	7%	16
COc1ccc(CN2C(=O)c3ccccc3C2C(=O)NCC2CCCO2)c(OC)c1 (configuration not stated)	i	1.1	0.99	0	7%	20
COc1cc(OC)cc(-n2nc(C(=O)NCCCN3CCOCC3)c3ccccc3c2=O)c1	i	1.2	1	0	0%	0
CCOc1ccc2cc(C#N)c(SCC(=O)N3CCCC3)nc2c1	i	2.1*	1	13	8%	9
COc1cc(-c2nc3cnccn3c2Nc2ccc3c(c2)OCCO3)ccc1O	i	1.5	1.1	7	8%	0
COc1ccc(-c2nc3c(=O)n(C)c(=O)[nH]c3n2CCc2ccccc2)cc1	x	3.9*	1	7	5%	2
CCOC(=O)c1sc2nc(N3CCOCC3)c3c(c2c1N)CCCC3	x	3.7*	1.1	6	7%	7
CCCC(=O)N1CCN(c2ccc(NC(=O)c3cc4ccccc4o3)cc2)CC1	i	1	1.1	13	11%	15
C=C(C)Cn1c(SCC(=O)O)nc2c1c(=O)[nH]c(=O)n2C	i	1.1	1	3	6%	15
Clc1ccc(C2Nc3ccccc3-n3cccc32)cc1 (configuration not stated)	x	2.4*	1	2	0%	0
Clc1ccc2c(c1)[C@H]1OCC[C@H]1[C@@H](c1ccco1)N2	+[fluoresces]	2.3*	1	13	5%	8
CC1CCN(S(=O)(=O)N2CCC(C(=O)NCc3cccs3)CC2)CC1	i	1.1	0.98	1	7%	21
Cc1cccn2c(=O)c3cc(C#N)c(=O)n(Cc4cccnc4)c3nc12	x	3.8*	1	6	5%	3
CCc1ccc(OCC(=O)Nc2ccc(-c3nc4ccccc4o3)c(O)c2)cc1	x	2.2*	1.1	11	9%	7
COc1cc2cc(C(=O)Nc3ccccc3)c(N)nc2cc1OC	x	2.3*	1.1	10	5%	0
CCN(CC)C(=O)CSc1nc2cc3c(cc2c(=O)n1Cc1ccc2c(c1)OCO2)OCO3	i	1.1	0.99	7	8%	18
CCn1c(-c2ccc(N)cc2)nc2ccccc21	i	1.9	1	4	9%	0
CCOC(=O)c1cc2c(=O)n3ccccc3nc2n(Cc2ccco2)c1=NC(=O)c1cccnc1	x	2.2*	1	3	3%	3
Cn1nc(-c2ccc(Cl)cc2)c2cc(C(=O)NCC3CCCO3)sc21 (configuration not stated)	x	2.1*	1.1	2	5%	8
Cc1ccccc1C(=O)NCc1ccncc1	i	1.1	1	11	8%	8
c1coc(-c2nc(-c3ccco3)c(-c3ccco3)nc2-c2ccco2)c1	x	2.2*	1.1	16	16%	16
CCOC(=O)c1c(NC(=O)c2ccoc2C)sc2c1CCC2	x	2.2*	1	13	6%	0
O=C(Nc1ccc2nn(-c3ccccc3)nc2c1)c1cccnc1	i	1.3	1.1	12	4%	1
Cc1nc2ccc(NC(=O)NCc3ccco3)cc2s1	i	1.1	0.99	5	2%	9
SMILES	DPM-DC inhibit	Autofluor 339	A340 absorber	Spn MK inh	NADH coupling	Spn PMK inh
CCOC(=O)c1c(C)nc2ncccn12	x	2.1*	1	8	6%	4
O=C(Cc1ccccc1)Nc1ccc(-c2nnc(-c3ccco3)o2)cc1	i	2.6*	1	5	13%	12
CN(C1CCCCC1)S(=O)(=O)c1ccccc1	i	1.1	1	6	5%	5
CN(C)c1ccc(-c2nc3ccccc3n2C)cc1	x	3.6*	1.1	0	13%	25*
O=C(CN1c2cccc3cccc(c23)S1(=O)=O)N1CCOCC1	+[fluoresces]	2.8*	0.99	8	1%	3
CC(C)Cn1c(N)c(C(=O)COC(=O)c2cc(-c3ccco3)nc3ccccc23)c(=O)n(C)c1=O	x	2.1*	1	0	1%	0
Cc1cc(C)c(S(=O)(=O)N2CCCCC2)c(C)c1-n1ncnn1	i	1.1	1.1	8	3%	0
CCOC(=O)c1c(NC(=O)c2ccc(Br)o2)sc(C)c1CC	x	2.1*	1.1	3	2%	0
COc1cc(-n2c(C)nc3cc(C(=O)N4CCOCC4)ccc32)cc(OC)c1OC	i	1.1	1	0	6%	18
CCSc1nc(N2CCOCC2)c2c(c1C#N)CCCC2	i	1.1	0.99	7	7%	4
CCN1CCN(c2cc3c(cc2F)c(=O)c(C(=O)O)cn3C2CC2)CC1	x	2.2*	1	6	7%	23
CCC(OC(=O)CC1Sc2ccccc2NC1=O)C(=O)NCC1CCCO1 (configuration not stated)	i	1.1	1	0	2%	7
Cc1ccc(CN2C(=O)CCC2C(=O)NCCN(CC(C)C)CC(C)C)cc1 (configuration not stated)	i	1.1	0.98	2	6%	16
CCCCn1c(SCC(=O)NCc2ccco2)nc2ccc(N3CCOCC3)cc2c1=O	i	3.8*	1.1	3	12%	3
CNC(=O)c1[nH]cnc1C(=O)Nc1cccc(OC)c1	i	1.1	1.1	4	4%	8
N#Cc1nc(-c2ccccc2F)oc1NCc1ccccc1	x	2.1*	1.1	4	3%	2
CCOC(=O)C(C)Sc1nc(-c2cccs2)ccc1C#N (configuration not stated)	x	2.2*	1.1	5	3%	0
Cc1cccc(-n2nc3c(c2NC(=O)c2ccco2)CSC3)c1C	i	1.1	0.98	0	8%	25*
CCN(CC)S(=O)(=O)c1ccc2c(c1)nc(SCc1nc3ccsc3c(=O)[nH]1)n2CC	i	1.1	1.1	0	2%	7
